Laboratory results published in PubChem BioAssay AID2685 (National Center for Advancing Translational Sciences (NCATS), 2010).
The campaign covered roughly 320,000 compounds. About 2,100 (0.66%) were called active. Not shown: some 53% with an inconclusive outcome. Calls follow the shape of the dose curve; as a rule, active = well fitted inhibition curve with a large enough effect in the signal ratio, with a control signal flat (not every such curve was filed as active); inconclusive = small, poorly fitted or top-dose-only effect, or effect the other way, or a change in a side signal; inactive = flat fitted curve, though single readings scatter; the % refers to the signal ratio. The list comes from a sample in which actives are over-represented; it also holds similar structures and randomly drawn compounds.

assay: qHTS Assay for Lipid Storage Modulators in Drosophila S3 Cells; details: BODIPY lipid droplet fluorescence, 18-24 h, cells fed with added oleic acid; cell number change: measured here: cell count max response; series mostly up to 46.1 µM;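 as to cell number change: cells counted by Cell Tracker Red CMTPX staining in the red channel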
In short: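 Laser-scanning cytometry quantifies lipid droplet accumulation (500–530 nm total intensity; droplet/cell object ratio) in oleic acid-fed (400 uM added) Drosophila S3 cells treated with a concentration series. 20 uM Triacsin C defined 100% inhibition.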
Potency is read from the fitted curve at half-maximal effect.

Structure (SMILES) | Potency | cell number change [%]
O=C(CN(C(=O)c1csnn1)c1cccc(Cl)c1)NCCc1ccccc1 | inactive | 12.4
COc1ccccc1/C=C/C(C)=O | inactive | 3.8
Cc1ccc(C(=O)N2C3=C(CCCC3)C(=O)NC23CCCCC3)cc1 | inactive | 3.44
C=CCSc1nnc(CC(OC)OC)n1-c1ccccc1 | inactive | 
Cc1cc(NC(=O)CSc2ncnc3sc(C)c(C)c23)no1 | inactive | 
COc1ccc(CCC(=O)OCC(=O)Nc2ccccc2)cc1 | inactive | 3.15
Cc1cccc2cc(COC(=O)C3CCCCC3)c(=O)[nH]c12 | inactive | 10.5
Cc1ccc2nc(NC(=O)CSc3nnc(C)c(=O)n3N)sc2c1 | inactive | 0.333
COC(=O)CN(n1cnnc1)S(=O)(=O)c1ccccc1Cl | inactive | -1.98
CCN(CC)c1ccc(C(=O)OCC(=O)Nc2cc3oc4ccccc4c3cc2OC)cc1 | inactive | -0.812
Cc1ccc(S(=O)(=O)c2cc3c(=O)n4cccc(C)c4nc3n(CC3CCCO3)c2=N)cc1C (stereo unspecified) | inactive | 7.15
O=C(c1ccccc1)N1CCN(C2CCCCCC2)CC1 | 25.9 µM (active) | -3.45
CCn1cc(C(=O)OCC(=O)OC2CC(C)CCC2C(C)C)c(=O)c2ccc(C)nc21 (stereo unspecified) | inactive | 
CCCSc1ccc(-c2nn(-c3ccccc3)cc2/C=C(/C#N)C(=O)N2CCOCC2)cc1 | inactive | -5
COc1cccc(NC(=O)CSc2nc3scc(C)c3c(=O)[nH]2)c1 | 0.58 µM (active) | 2.56
CC(CC(=O)O)CC1=NS(=O)(=O)c2ccccc2N1 (stereo unspecified) | 13 µM (active) | -6.45
COc1ccc(OCc2cc(C(=O)N(C)C(C)c3ccon3)no2)c(Cl)c1 (stereo unspecified) | inactive | -9.97
COc1ccc(NC(=O)C2CCN(S(=O)(=O)c3ccc4c(c3)NC(=O)C(C)S4)CC2)cc1 (stereo unspecified) | inactive | 2.12
O=[N+]([O-])c1ccccc1S(=O)(=O)N1CCCCC1 | 3.66 µM (active) | 
O=C(COC(=O)c1cccc(S(=O)(=O)N2CCOCC2)c1)Nc1ncc(C(F)(F)F)cc1Cl | 23.1 µM (active) | -11.5
Cc1ccc[n+](CC(=O)c2ccc(Br)cc2)c1 | 11.6 µM (active) | 14.7
CCOC(=O)c1c(C)nc2ccccc2c1C | inactive | 

Structure (SMILES) | Potency | cell number change [%]
Cc1noc(C)c1S(=O)(=O)N1CCCC(C(=O)NCCc2ccc(Cl)cc2)C1 (stereo unspecified) | inactive | 
Nn1c(SCC(=O)Nc2ccccc2)nnc1-c1cccnc1 | inactive | 
CCS(=O)(=O)N1Cc2ccccc2CC1C(=O)Nc1ccc(NC(C)=O)cc1 (stereo unspecified) | inactive | 
COc1ccc(C2C(C(=O)NCc3cccnc3)c3ccccc3C(=O)N2C)cc1OC (stereo unspecified) | 2.59 µM (active) | -17.1
O=C(Nc1ccon1)c1cc2ccccc2oc1=O | inactive | 11.7
c1ccc(C2CCC(N3CCC(N4CCCCC4)CC3)CC2)cc1 (stereo unspecified) | inactive | -17
O=C(O)c1ccccc1C(=O)N1CCN(c2ccccc2)CC1 | inactive | 0.845
COc1ccccc1/C=C/C1C(C(=O)OCC(C)C)=C(C)N=C2SCCC(=O)N21 (stereo unspecified) | inactive | 9.42
CCOc1cccc(CNCCO)c1OCc1ccc(Cl)cc1 | inactive | -0.0822
Clc1cccc(NCc2nnc(SCc3ccccc3)o2)c1 | inactive | -10.7
Cc1cc(C=O)c(C)n1-c1cccc(C(=O)O)c1 | inactive | 7.64
COc1ccc(-c2cc(C)no2)cc1S(=O)(=O)N(C)c1ccc(C)cc1 | inactive | -26.4
Cn1c(CC(=O)NCCO)c(Sc2ccccc2)c2ccccc21 | inactive | -10.3
O=C(O)CCCC(=O)Nc1ccc(N=Nc2ccccc2)cc1 | inactive | 17
O=C(c1ccc(-c2ccccc2)c(F)c1)C1CCCN(CCCn2cccn2)C1 (stereo unspecified) | inactive | 2.71
CCCCn1c(=O)[nH]c(=O)c2c1nc(Cn1ncc(Cl)c(Cl)c1=O)n2CCC | 9.2 µM (active) | -17.5
COc1ccc([N+](=O)[O-])cc1NC(=O)CSCc1ccccc1 | inactive | -5.97
Cc1c(Cl)cccc1NC(=S)N1CCC(N(C)CC2CCCO2)CC1 (stereo unspecified) | inactive | 7.58
CC(C)(C)c1cc(C(=S)N2CCN(CCO)CC2)cc(C(C)(C)C)c1O | inactive | 
O=C(Nc1ccccc1Cl)/C(Cl)=C(\Cl)S(=O)c1ccccc1 (stereo unspecified) | 4.61 µM (active) | 
COc1ccc(N2CCN(C(=O)c3ccc4nc(N5CCCCC5)sc4c3)CC2)cc1 | inactive | 
Nc1c(-c2ccc(Cl)cc2)cnn1-c1cccc(C(F)(F)F)c1 | inactive | 10.7

Structure (SMILES) | Potency | cell number change [%]
Cc1ncoc1C(=O)Nc1ncc([N+](=O)[O-])s1 | inactive | -6.04
COc1ccc([N+](=O)[O-])cc1NC(=O)CSc1nc(C)c(C)c(C)n1 | inactive | 1.59
COc1ccc2[nH]c(=O)c(CN(CCN(C)C)C(=O)NCc3ccccc3)cc2c1 | inactive | 17.8
CCOC(=O)C1CCN(C(=O)CCCn2nc(CC)n3c(cc4occc43)c2=O)CC1 | inactive | -12.6
O=C(Nc1ccccc1)c1cccc(N2C(=O)C3C4C=CC(C5CC45)C3C2=O)c1 (stereo unspecified) | 16.4 µM (active) | -4.48
COc1cccc(NC(=O)CN(C)C(=O)c2ccccc2-c2nc3ccccc3s2)c1 | inactive | -6.15
Cc1csc(NC(=O)c2ccc3ccccc3n2)n1 | inactive | 7.3
COC(=O)c1c(NC(=O)CC2SC(N)=NC2=O)sc2c1CCCC2 (stereo unspecified) | inactive | 
Cc1ccc(S(=O)(=O)c2c(C)cc(C)[nH]c2=O)c(C)c1 | inactive | 17.9
CCOc1ccc(N2C(=O)c3cccnc3C2=O)cc1 | inactive | -11.4
CCn1ncc(-c2csc(N)n2)c1C | inactive | 9.82
COc1ccc(NC(=O)C2=CC(c3ccc(C)cc3)=NS(=O)(=O)N2C)cc1OC | inactive | -8.07
COCCCn1c(SCC(=O)NC(C)C)nnc1-c1ccccc1 | inactive | 1.73
Cn1c2c(c(=O)n(C)c1=O)C(NC(=O)c1ccco1)(C(F)(F)F)C(=O)N2 (stereo unspecified) | inactive | 6.96
COc1ccc(F)cc1S(=O)(=O)NC1CCCCCC1 | inactive | 
Cc1cccc(C(=O)NNc2ncnc3c2cnn3C)c1 | inactive | 3.73
COc1ccc(OC)c(NC(=O)CCN2C(=O)c3cccc([N+](=O)[O-])c3C2=O)c1 | inactive | 12.8
CC(=O)Nc1ccc(S(=O)(=O)NNC(=O)C(=O)NNc2ccccn2)cc1 | inactive | -5.03
Cc1nc(N2CCCCC2)c2c(-c3cccs3)csc2n1 | inactive | 4.97
CC1CCN(C(=O)C2CCN(c3ncnc4c3nc3n4CCCCC3)CC2)CC1 | 3.66 µM (active) | -15
COC(=O)c1cc(NS(=O)(=O)c2ccc(N3CCCCC3)c([N+](=O)[O-])c2)cc(C(=O)OC)c1 | inactive | -2.76
CC(C)c1ccc(CN2C(=O)NC3(CCCCCC3)C2=O)cc1 | 18.4 µM (active) | 2.7

Structure (SMILES) | Potency | cell number change [%]
N=c1oc2c3c4c(cc2cc1C(=O)Nc1ccccc1)CCCN4CCC3 | 5.8 µM (active) | 5.35
O=C(c1cccc([N+](=O)[O-])c1)N1CCN(c2cccc(Cl)c2)CC1 | inactive | 
CCCN1CCN(CCCNC(=O)c2ccc3nc(N4CCC(C)CC4)sc3c2)CC1 | inactive | -11.1
CCCCCCCC(=O)NN1CCOCC1 | inactive | 12.9
COc1ccccc1-n1c(C)cc(SC)c(C(C)=O)c1=S | inactive | 
Cc1ccc(S(=O)(=O)NNC(=O)c2csnn2)cc1 | inactive | 
CCOc1ccc2nc(SCC(=O)Nc3ccc4c(c3)OCCO4)[nH]c2c1 | inactive | -1.86
CC(C)CNS(=O)(=O)c1ccc(OCC(=O)Nc2ccc3c(c2)OCCO3)cc1 | inactive | 
Cc1c(C(=O)NCc2c(F)cc(F)cc2F)oc2ccc(S(=O)(=O)N3CCOCC3)cc12 | 2.91 µM (active) | -3.48
Cc1[nH]c2ccccc2c1C(=O)C(=O)N1CCN(C(=O)c2ccco2)CC1 | inactive | 27
CC(C)c1ccc2[nH]c3nc(SCC(=O)N4CCOCC4)nnc3c2c1 | inactive | -11.8
CNC(=S)N(Cc1cc2ccc(OC)cc2[nH]c1=O)CC1CCCO1 (stereo unspecified) | inactive | -8.74
Cn1c(=O)n(C)c2cc(NC(=O)c3ccc(F)cc3)ccc21 | inactive | -7.46
COC(=O)C1=C(C)N=C2SC(C#N)=C(N)N2C1c1cc(OC)c(OC)c(OC)c1 (stereo unspecified) | inactive | 2.55
CSc1ccc(S(=O)(=O)NC2CCCCC2)cc1 | 23.1 µM (active) | 26.8
CCSc1nc2c(c(=O)[nH]c(=O)n2C)n1CC(O)COc1ccccc1 (stereo unspecified) | inactive | 
CN(CCCC1CCCC1)C(=O)c1cc(COc2ccc(F)cc2F)on1 | inactive | 15.8
COc1ccc(/C=C2\N=C(C)N(c3ccc4ccccc4c3)C2=O)cc1OC | 5.17 µM (active) | 14.3
O=c1cc(-c2ccc3c(c2)OCCO3)oc2ccc(Cl)cc12 | inactive | 12.3
Cc1cc(C)cc(NC(=O)CN2CCN(c3ncccn3)CC2)c1 | inactive | 8.39
COc1ccccc1CNC(=O)C(=O)NCCC1CCCCN1S(=O)(=O)c1ccc(C)cc1 (stereo unspecified) | inactive | 18.8
